High-throughput results (PubChem BioAssay)
Shown are actives, neighbours in structure and some others; about 27% of the full set was active somewhere.
CYP2C9 inhib: human CYP2C9 inhibition; P11712; CYP2C9 Supersomes, luciferin-H conversion, luminescence; inhibition, % at 5 µM; 96,000 compounds, 20% hits; AID 777;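 active = blocking of liver enzyme CYP2C9 beyond about 50% at 5 µM, limit read from the data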
Target sequence (P11712 whole entry, looked up): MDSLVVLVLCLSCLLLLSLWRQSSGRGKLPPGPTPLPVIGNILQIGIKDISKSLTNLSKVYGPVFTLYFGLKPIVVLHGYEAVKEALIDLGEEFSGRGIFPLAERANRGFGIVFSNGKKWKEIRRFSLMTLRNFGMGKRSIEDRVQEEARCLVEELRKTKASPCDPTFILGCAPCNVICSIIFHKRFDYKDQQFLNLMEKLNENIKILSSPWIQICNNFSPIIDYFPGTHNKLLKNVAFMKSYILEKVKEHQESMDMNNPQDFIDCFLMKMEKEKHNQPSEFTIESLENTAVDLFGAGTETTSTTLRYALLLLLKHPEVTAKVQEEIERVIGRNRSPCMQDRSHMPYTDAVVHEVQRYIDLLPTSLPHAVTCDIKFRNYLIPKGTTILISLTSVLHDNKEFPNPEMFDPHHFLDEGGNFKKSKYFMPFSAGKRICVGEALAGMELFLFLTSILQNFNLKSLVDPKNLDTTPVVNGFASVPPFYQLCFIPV
CYP2C19 activ: increases human CYP2C19 enzyme activity; activation factor at 5 µM; AID 1025; P33261; 96,000 tested, under 10 active; recombinant CYP2C19, luciferin-H EGE luminescence; hits give high values; 0 = fully inhibited enzyme, 1 = untreated enzyme;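 active = activation factor of at least 2 at 5 µM in the primary screen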
CYP2C19 inh: human CYP2C19 inhibition. P33261. CYP2C19 Supersomes, luciferin-H EGE luminescence, 30 min. inhibition, % at 5 µM. 96,000 compounds, 21% hits;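 active = CYP2C19 inhibition above a set limit at 5 µM in the primary screen, cut at about 50% in these data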
EphB4 ephrin blk: antagonists of human EphB4-ephrin-B2 interaction. P54760. EphB4 LBD / TNYL-RAW-Alexa532 peptide, fluorescence polarization. inhibition, % at 7 µM. 97,000 compounds, 0.15% hits;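 active = inhibition above the screen-wide mean inhibition plus 3 SD, cut at about 15% in these data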
CYP2C9 activ: CYP2C9 (human) activation. P11712. recombinant CYP2C9, luciferin-H conversion, luminescence; hits give high values; factor 1 = untreated enzyme, 0 = blocked. activation factor at 5 µM. 96,000 compounds, 1.4% hits. AID 1024;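 active = activation factor of 2 or more for CYP2C9 at a 5 µM dose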
Large screens that a line does not name were inactive.

COc1ccc(O)c(CN2CCN(C/C=C/c3ccccc3)CC2)c1	none (no result: EphB4 ephrin blk)
CCCC(=O)c1cc(F)c(N2CCN(C(=O)OCC)CC2)cc1C	none
CCn1c(=O)c(NC(=O)c2ccccc2)c2n(c1=S)CCCCC2	CYP2C9 inhib 54.5
O=S(=O)(c1ccc(F)cc1)N1CN(Cc2ccco2)c2nc3ccccc3nc21	CYP2C9 inhib 59.9, CYP2C19 inh 82.2
Nc1nc(SCC(=O)N2CCCc3ccccc32)n(-c2ccccc2)n1	CYP2C19 inh 74.6
Cc1ccc(NC(=O)CSc2nnc(-c3cccs3)n2Cc2ccco2)cc1	none
C=C(C)COc1ccc(-c2[nH]ncc2-c2ccc(OC)c(OC)c2)c(O)c1	none
c1ccc(CSc2nncn2-c2ccccn2)cc1	CYP2C19 inh 88.1
C=CCc1cccc(/C=N/c2nc3ccccc3n2CC)c1O	none
COCCNS(=O)(=O)c1ccc(F)c(OC)c1	none
CC(=O)N1CCc2cc(Br)cc(S(=O)(=O)N3CCN(c4ccccn4)CC3)c21	none
O=C(CN1CCN(S(=O)(=O)c2ccc(Br)cc2)CC1)Nc1ccccc1F	CYP2C19 inh 83.9 (no result: EphB4 ephrin blk)
CC(/C=C/c1ccc2c(c1)OCO2)=N/NC(=O)CNc1ccc(C)cc1	none (no result: CYP2C9 inhib, CYP2C19 activ, CYP2C19 inh, CYP2C9 activ)
CCOC(=O)c1sc(=S)n(-c2ccc(F)c(F)c2)c1N	none
CCc1nc2c(sc3nc(N4CCOCC4)c4c(c32)CC(C)(C)OC4)c(=O)o1	CYP2C9 inhib 61 (no result: EphB4 ephrin blk)
CC(=O)c1cccc(NC(=O)C2CCN(S(=O)(=O)c3c(C)n[nH]c3C)CC2)c1	CYP2C19 inh 71
NC1=NC2(CCCCC2)n2c(nc3ccccc32)N1	none
CCN(CC)c1ccc(NC(=O)CN2CCN(CC(=O)Nc3ccccc3F)CC2)cc1	none
COCCN(C(C)=O)c1nnc(-c2cnccn2)s1	none (no result: EphB4 ephrin blk)
CCN(CC)CCNC(=O)c1ccc(Cl)c(S(=O)(=O)N2CCCCCC2)c1	CYP2C9 inhib 72.5
COc1ccc2[nH]c(=O)c(CNC3CCCCC3)cc2c1	none
COc1ccc(S(=O)(=O)Nc2ccc3c(c2)COC3=O)cc1OC	CYP2C19 inh 84
O=C(NCc1cccs1)c1csc2ccccc12	CYP2C19 inh 85
O=S(=O)(Nc1ccc(-c2nc3ccccc3o2)cc1)c1ccccc1	CYP2C9 inhib 97, CYP2C19 inh 80
Cc1c(C2(O)C(=O)Nc3ccc(F)cc32)c(=O)n(-c2ccccc2)n1C (stereo not drawn)	none
Cc1ccc(CSc2nc3c(c(=O)[nH]2)C(c2ccncc2)C2=C(CCCC2=O)N3)cc1 (stereo not drawn)	CYP2C9 inhib 95, CYP2C19 inh 94
O=C1NC(c2ccco2)Nc2sc3c(c21)CCN(Cc1ccccc1)C3 (stereo not drawn)	CYP2C9 inhib 68.6
C=CCNC(=S)NNC(=O)c1cccn(Cc2ccc(Cl)cc2Cl)c1=O	CYP2C9 inhib 68.4
Cc1cc(C(=O)CSc2nnc3c(Cl)cc(Cl)cn23)c(C)n1C	none
Cc1cccc2c(=O)cc(C)n(CC(=O)N3CCOCC3)c12	none
CCCn1c(N2CCN(CC(=O)c3c[nH]c4ccccc34)CC2)nc2c1c(=O)[nH]c(=O)n2C	CYP2C9 inhib 69.7
COc1ccc(S(=O)(=O)N2CCC(C(=O)N3CCCC3)CC2)cc1Cl	CYP2C19 inh 89
CC(C)(C)c1ccc(S(=O)(=O)N2CCCCC2C(=O)NCc2ccccn2)cc1 (stereo not drawn)	CYP2C19 inh 63 (no result: EphB4 ephrin blk)
CCOC(=O)C1=C(C)OC(N)=C(C#N)C1c1ccoc1 (stereo not drawn)	CYP2C19 inh 53.5 (no result: EphB4 ephrin blk)
O=C1c2ccccc2C(Nc2ccc3c(c2)OCO3)N1Cc1ccc2c(c1)OCO2 (stereo not drawn)	CYP2C9 inhib 97, CYP2C19 inh 88
Clc1cccc(Cl)c1CSc1nnc(CN2CCOCC2)n1-c1ccccc1	none
CSc1nc2ccc(S(=O)(=O)N(C)C)cc2s1	CYP2C19 inh 86
O=C1NC(=O)c2cc(NC(=O)C3CCCCC3)ccc21	none
CCCNC(=O)NC(=O)COc1c(F)c(F)cc(F)c1F	none
OCCN(Cc1ccccc1)Cc1cccc(Cl)c1Cl	CYP2C9 inhib 76, CYP2C19 inh 93
CCN(CC)S(=O)(=O)c1cc([N+](=O)[O-])ccc1NNC(=O)Nc1ccccc1OC	CYP2C9 inhib 63, CYP2C19 inh 51
CC(=O)Nc1ccc(C(=S)NCc2ccco2)cc1	none
Cc1cc(/C=C(/C#N)c2cccc(F)c2)c(C)n1-c1cccnc1	CYP2C9 inhib 98.9, CYP2C19 inh 89.2
O=C(NCCC1=CCCCC1)C1CCN(S(=O)(=O)c2cccc3cccnc23)CC1	none
CCC1CCCCN1c1cc(C)nc2cc(-c3cccc(C)c3)nn12 (stereo not drawn)	none
S=C1NCCc2ccccc2C1c1ccccc1 (stereo not drawn)	none (no result: CYP2C9 inhib, CYP2C19 activ, CYP2C19 inh, CYP2C9 activ)
Cc1ccc2c(CNCc3ccco3)cc(=O)oc2c1	none (no result: CYP2C9 inhib, CYP2C19 activ, CYP2C19 inh, CYP2C9 activ)
CC1Cc2nc(SCC(=O)N3CCN(c4ccccc4)CC3)n(CCc3ccccc3)c(=O)c2S1 (stereo not drawn)	CYP2C9 inhib 75.6
CC(=O)c1ccc(NC(=O)N2CCN(c3cccc(Cl)c3)CC2)cc1	none
Fc1ccc(C2=Nn3c(nnc3-c3n[nH]c4c3CCC4)SC2)cc1	none
CC1Cc2ccccc2N1C(=O)CN(C)S(=O)(=O)c1cccc2cccnc12 (stereo not drawn)	none
COc1ccc(-c2nc(-c3cccc(C)c3)nc(Cl)c2C#N)cc1	CYP2C9 inhib 69.0
COc1cc(NC(=O)c2ccco2)c(OC)cc1NC(=O)c1cc(OC)c(OC)c(OC)c1	none
COc1cc(NC(=O)CN(C)S(=O)(=O)c2ccc(C)cc2)cc(OC)c1	CYP2C19 inh 82
Cc1cccc(NC(=O)c2ccc(S(=O)(=O)N(C)C)cc2)c1	none
CC1(C)CC(=O)C2=C(C1)c1c(ccc3ccccc13)NC2c1ccc(Br)o1 (stereo not drawn)	CYP2C9 inhib 96, CYP2C19 inh 75
Cc1c(NC(=O)CN2C(=O)C3C4C=CC(C4)C3C2=O)c(=O)n(-c2ccccc2)n1C (stereo not drawn)	none
Cc1nn(Cc2cccc(C(=O)N3N=C(C(F)F)CC3(O)C(F)F)c2)c(C)c1[N+](=O)[O-] (stereo not drawn)	CYP2C9 inhib 85.3, CYP2C19 inh 78.0
CCN(CC)C(=O)c1sc2[nH]c(=S)n(-c3ccccc3)c(=O)c2c1C	none
CSc1cccc(NC(=O)CN(C)S(=O)(=O)c2ccc(C)cc2)c1	CYP2C19 inh 52
COc1ccc(-c2nc3c(c(SCC(=O)N4CCOCC4)n2)COC(C)(C)C3)cc1	none (no result: EphB4 ephrin blk)
Cc1cc(C)cc(OCC(=O)NN2Cc3ccccc3C2=N)c1	none
O=C(COC(=O)CN1C(=O)c2ccccc2C1=O)Nc1ncc(Cl)cc1Cl	none
CCOC(=O)Cc1csc2nc3sc(C)c(C)c3c(=O)n12	CYP2C19 inh 56
CCOCCCn1c(SCC(=O)Nc2ccc(C(N)=O)cc2)nc2ccccc2c1=O	CYP2C19 inh 56
